# Laboratory results as given in the supplement of paper PMC10037445.
# Whole data set: some 2,900 compounds, median “NF-kB SEAP reporter activity, fold change vs agonist alone” near 0.99, cut for the highest 2% near 2.6. The sample as a whole holds a higher share of the highest values than the screen did.
# Assays:
# [1] = test system: RAW-Dual; assay: NF-kB SEAP reporter activity, fold change vs agonist alone; higher = enhanced NF-kB activity
# Method in brief: (§1)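 Cytotoxic wells were those whose IncuCyte confluency was below 70% of agonist controls in both mask sets. The cells were RAW-Dual macrophages at 50,000 cells/well in DMEM on 384-well plates, dosed with 50 nL of library stock by pin tool, stimulated with a PRR agonist 1 h later, and kept at 37 °C, 5% CO2 for 20 hours. IRF and NF-κB reporter activity, as fold change over agonist-alone wells, came from supernatant read by QuantiLuc luminescence and QuantiBlue absorbance, respectively.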
# [2] = test system: RAW-Dual; assay: NF-kB SEAP reporter activity, fold change vs agonist alone; cytotoxicity flag (confluency mask): not cytotoxic; higher = enhanced NF-kB activity
# Method in brief: as §1
# [3] = test system: RAW-Dual; assay: NF-kB SEAP reporter activity, fold change vs agonist alone; cytotoxicity flag (confluency mask): cytotoxic (confluency <70% of control); higher = enhanced NF-kB activity
# Method in brief: as §1
# [4] = library stock concentration (final ~1000-fold dilution): 10 mM, cytotoxicity flag (confluency mask): not cytotoxic, agonist: Imiquimod (TLR7) […]
# [5] = library stock concentration (final ~1000-fold dilution): 10 mM, cytotoxicity flag (confluency mask): not cytotoxic, agonist: MPLA (TLR4) […]
# [6] = agonist: ODN 1826 (TLR9) 0.5 ug/mL
# [7] = agonist: Pam2CSK4 (TLR2/6) 0.1 ug/mL
# [8] = agonist: Pam3CSK4 (TLR2/1) 0.1 ug/mL
# [9] = library stock concentration (final ~1000-fold dilution): 10 mM, cytotoxicity flag (confluency mask): cytotoxic (confluency <70% of control), agonist: Imiquimod (TLR7) […]
# [10] = library stock concentration (final ~1000-fold dilution): 10 mM, cytotoxicity flag (confluency mask): cytotoxic (confluency <70% of control), agonist: MPLA (TLR4) […]
compound,measurement,setting,value
Nc1ccc2ncnc(NCCc3ccc(Oc4ccccc4)cc3)c2c1,NF-kB SEAP reporter activity,[1]; [4],1.46
Cc1ccc(CNc2ncnc3ccc(-c4ccc(CO)o4)cc23)o1,NF-kB SEAP reporter activity,[1]; [4],1.07
same,NF-kB SEAP reporter activity,[1]; [5],1.24
O=C(Nc1ccc(Cl)cc1)c1cc2ccccc2cc1OP(=O)(O)O (library stock concentration (final ~1000-fold dilution): 10 mM),NF-kB SEAP reporter activity,[2]; agonist: LPS (TLR4) 0.1 ug/mL,1.08
same,NF-kB SEAP reporter activity,[2]; [6],0.965
same,NF-kB SEAP reporter activity,[2]; [7],0.931
same,NF-kB SEAP reporter activity,[2]; [8],0.763
O=C(Nc1ccc(Cl)cc1)c1cc2ccccc2cc1OP(=O)(O)O,NF-kB SEAP reporter activity,[1]; [4],0.877
same,NF-kB SEAP reporter activity,[1]; [5],1.04
N=C(N)NCCCC1NC(=O)C(CCCCN)NC(=O)C(Cc2ccccc2)NC(=O)C(CC(=O)O)NC(=O)CNC1=O.O=C(O)C(F)(F)F (centres undefined),NF-kB SEAP reporter activity,[1]; [4],0.934
same,NF-kB SEAP reporter activity,[1]; [5],1.07
N=C(N)NCCCC1NC(=O)C(CCCCN)NC(=O)C(Cc2ccccc2)NC(=O)C(CC(=O)O)NC(=O)CNC1=O.O=C(O)C(F)(F)F (centres undefined) (library stock concentration (final ~1000-fold dilution): 10 mM),NF-kB SEAP reporter activity,[2]; agonist: LPS (TLR4) 0.1 ug/mL,1.07
same,NF-kB SEAP reporter activity,[2]; [6],0.955
same,NF-kB SEAP reporter activity,[2]; [7],1.13
same,NF-kB SEAP reporter activity,[2]; [8],0.988
COc1ncc(-c2cc(-c3ncc(CN4CC(C)OC(C)C4)o3)c3cn[nH]c3c2)cc1NS(C)(=O)=O (centres undefined) (library stock concentration (final ~1000-fold dilution): 10 mM),NF-kB SEAP reporter activity,[3]; agonist: LPS (TLR4) 0.1 ug/mL,5.18
same,NF-kB SEAP reporter activity,[3]; [6],0.639
same,NF-kB SEAP reporter activity,[3]; [7],1.01
same,NF-kB SEAP reporter activity,[3]; [8],1.39
COc1ncc(-c2cc(-c3ncc(CN4CC(C)OC(C)C4)o3)c3cn[nH]c3c2)cc1NS(C)(=O)=O (centres undefined),NF-kB SEAP reporter activity,[1]; [9],0.604
same,NF-kB SEAP reporter activity,[1]; [10],2.18
CCN(CCO)CCCC(C)Nc1ccnc2cc(Cl)ccc12.O=S(=O)(O)O (centres undefined) (library stock concentration (final ~1000-fold dilution): 10 mM water),NF-kB SEAP reporter activity,[2]; agonist: LPS (TLR4) 0.1 ug/mL,1.41
same,NF-kB SEAP reporter activity,[2]; [6],0.252
same,NF-kB SEAP reporter activity,[2]; [7],0.864
same,NF-kB SEAP reporter activity,[2]; [8],0.763
CCN(CC)Cc1cc(Nc2ccnc3cc(Cl)ccc23)ccc1O.Cl.Cl.O.O,NF-kB SEAP reporter activity,[1]; [4],0.244
same,NF-kB SEAP reporter activity,[1]; [5],0.82
CCN(CC)Cc1cc(Nc2ccnc3cc(Cl)ccc23)ccc1O.Cl.Cl.O.O (library stock concentration (final ~1000-fold dilution): 10 mM),NF-kB SEAP reporter activity,[2]; agonist: LPS (TLR4) 0.1 ug/mL,0.419
same,NF-kB SEAP reporter activity,[2]; [6],0.184
same,NF-kB SEAP reporter activity,[2]; [7],0.719
same,NF-kB SEAP reporter activity,[2]; [8],0.633
CN(CCNCc1cn(Cc2ccc(Cl)cc2)nn1)CCNc1ccnc2cc(Cl)ccc12.O=C(O)C(F)(F)F (library stock concentration (final ~1000-fold dilution): 10 mM),NF-kB SEAP reporter activity,[3]; agonist: LPS (TLR4) 0.1 ug/mL,2.67
same,NF-kB SEAP reporter activity,[3]; [6],0.269
same,NF-kB SEAP reporter activity,[3]; [7],1.18
same,NF-kB SEAP reporter activity,[3]; [8],1.87
Cc1ccc(NCCN(C)CCNc2ccnc3cc(Cl)ccc23)c2c(=O)c3ccccc3sc12,NF-kB SEAP reporter activity,"[1]; library stock concentration (final ~1000-fold dilution): 2 mM, cytotoxicity flag (confluency mask): not cytotoxic, agonist: Imiquimod (TLR7) […]",0.907
same,NF-kB SEAP reporter activity,"[1]; library stock concentration (final ~1000-fold dilution): 2 mM, cytotoxicity flag (confluency mask): not cytotoxic, agonist: MPLA (TLR4) […]",1.05
CN(CCNCc1cn(Cc2ccc(Cl)cc2)nn1)CCNc1ccnc2cc(Cl)ccc12.O=C(O)C(F)(F)F,NF-kB SEAP reporter activity,[1]; [9],1.52
same,NF-kB SEAP reporter activity,[1]; [10],2.19
Cc1ccc(NCCN(C)CCNc2ccnc3cc(Cl)ccc23)c2c(=O)c3ccccc3sc12 (library stock concentration (final ~1000-fold dilution): 2 mM),NF-kB SEAP reporter activity,[2]; agonist: LPS (TLR4) 0.1 ug/mL,1.45
same,NF-kB SEAP reporter activity,[2]; [6],1.04
same,NF-kB SEAP reporter activity,[2]; [7],0.845
same,NF-kB SEAP reporter activity,[2]; [8],1.06
CN(CCNc1ccnc2cc(Cl)ccc12)CCNc1ccnc2cc(Cl)ccc12.Cl.Cl.Cl,NF-kB SEAP reporter activity,[1]; [9],0.958
same,NF-kB SEAP reporter activity,[1]; [10],2.39
CCN(CCO)CCCC(C)Nc1ccnc2cc(Cl)ccc12.O=S(=O)(O)O (centres undefined),NF-kB SEAP reporter activity,"[1]; library stock concentration (final ~1000-fold dilution): 10 mM water, cytotoxicity flag (confluency mask): not cytotoxic, agonist: Imiquimod (TLR7) […]",0.389
same,NF-kB SEAP reporter activity,"[1]; library stock concentration (final ~1000-fold dilution): 10 mM water, cytotoxicity flag (confluency mask): not cytotoxic, agonist: MPLA (TLR4) […]",1.3
CN(CCNc1ccnc2cc(Cl)ccc12)CCNc1ccnc2cc(Cl)ccc12.Cl.Cl.Cl (library stock concentration (final ~1000-fold dilution): 10 mM),NF-kB SEAP reporter activity,[3]; agonist: LPS (TLR4) 0.1 ug/mL,4.28
same,NF-kB SEAP reporter activity,[3]; [6],0.547
same,NF-kB SEAP reporter activity,[3]; [7],1.63
same,NF-kB SEAP reporter activity,[3]; [8],2.17
Cc1cc2ncc(C(=O)NCC(C)(C)NCC(=O)N3CCCC3C#N)cn2n1 (centres undefined),NF-kB SEAP reporter activity,[1]; [4],0.977
same,NF-kB SEAP reporter activity,[1]; [5],1.04
Cc1cc2ncc(C(=O)NCC(C)(C)NCC(=O)N3CCCC3C#N)cn2n1 (centres undefined) (library stock concentration (final ~1000-fold dilution): 10 mM),NF-kB SEAP reporter activity,[2]; agonist: LPS (TLR4) 0.1 ug/mL,1.57
same,NF-kB SEAP reporter activity,[2]; [6],0.997
same,NF-kB SEAP reporter activity,[2]; [7],0.911
same,NF-kB SEAP reporter activity,[2]; [8],0.96
COc1ccccc1Nc1nc(-c2sc(NC(C)=O)nc2C)cs1,NF-kB SEAP reporter activity,[1]; [4],0.623
same,NF-kB SEAP reporter activity,[1]; [5],0.687
COc1ccccc1Nc1nc(-c2sc(NC(C)=O)nc2C)cs1 (library stock concentration (final ~1000-fold dilution): 10 mM),NF-kB SEAP reporter activity,[2]; agonist: LPS (TLR4) 0.1 ug/mL,0.496
same,NF-kB SEAP reporter activity,[2]; [6],0.464
same,NF-kB SEAP reporter activity,[2]; [7],0.318
same,NF-kB SEAP reporter activity,[2]; [8],0.245
CC(C)(OC1OC(CO)C(O)C(O)C1O)C1Cc2cc3ccc(=O)oc3cc2O1 (centres undefined),NF-kB SEAP reporter activity,[1]; [4],1.21
same,NF-kB SEAP reporter activity,[1]; [5],1.19
CC(C)(OC1OC(CO)C(O)C(O)C1O)C1Cc2cc3ccc(=O)oc3cc2O1 (centres undefined) (library stock concentration (final ~1000-fold dilution): 10 mM),NF-kB SEAP reporter activity,[2]; agonist: LPS (TLR4) 0.1 ug/mL,1.14
same,NF-kB SEAP reporter activity,[2]; [6],1.31
same,NF-kB SEAP reporter activity,[2]; [7],1.27
same,NF-kB SEAP reporter activity,[2]; [8],1.48
Cl.O=C1C2CCCCC2C(=O)N1CCCCN1CCN(c2nsc3ccccc23)CC1 (centres undefined),NF-kB SEAP reporter activity,[1]; [5],0.868
Cl.O=C1C2CCCCC2C(=O)N1CCCCN1CCN(c2nsc3ccccc23)CC1 (centres undefined) (library stock concentration (final ~1000-fold dilution): 10 mM),NF-kB SEAP reporter activity,[2]; agonist: LPS (TLR4) 0.1 ug/mL,0.671
same,NF-kB SEAP reporter activity,[2]; [6],0.536
same,NF-kB SEAP reporter activity,[2]; [7],0.848
same,NF-kB SEAP reporter activity,[2]; [8],0.888
